From PubChem BioAssay AID602261 (Sanford-Burnham Center for Chemical Genomics, 2012)
The campaign covered roughly 360,000 compounds. About 2,400 (0.67%) were called active.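 How the source made its calls: active means compounds whose normalised, plate-corrected inhibition of enzyme fluorescence in the single-dose primary screen is 50% or more; inactive means the rest.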 Many of the other results were omitted from the sample, so actives are more common in it than they were.

The molecules below were run against Fatty acid synthase (Homo sapiens) (UniProt P49327) (assay: FAS thioesterase domain inhibitors, primary screen, biochemical, fluorescence intensity, uHTS (AID 602261;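 further: 0% = DMSO with enzyme and 100% = substrate without enzyme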)). Conditions: recombinant FAS-TE, OMFH fluorogenic substrate, fluorescence endpoint; at 15 µM; stronger effect = higher value.
Fatty acid synthase (Homo sapiens), sequence (P49327 whole entry, looked up, the tested form may be a part): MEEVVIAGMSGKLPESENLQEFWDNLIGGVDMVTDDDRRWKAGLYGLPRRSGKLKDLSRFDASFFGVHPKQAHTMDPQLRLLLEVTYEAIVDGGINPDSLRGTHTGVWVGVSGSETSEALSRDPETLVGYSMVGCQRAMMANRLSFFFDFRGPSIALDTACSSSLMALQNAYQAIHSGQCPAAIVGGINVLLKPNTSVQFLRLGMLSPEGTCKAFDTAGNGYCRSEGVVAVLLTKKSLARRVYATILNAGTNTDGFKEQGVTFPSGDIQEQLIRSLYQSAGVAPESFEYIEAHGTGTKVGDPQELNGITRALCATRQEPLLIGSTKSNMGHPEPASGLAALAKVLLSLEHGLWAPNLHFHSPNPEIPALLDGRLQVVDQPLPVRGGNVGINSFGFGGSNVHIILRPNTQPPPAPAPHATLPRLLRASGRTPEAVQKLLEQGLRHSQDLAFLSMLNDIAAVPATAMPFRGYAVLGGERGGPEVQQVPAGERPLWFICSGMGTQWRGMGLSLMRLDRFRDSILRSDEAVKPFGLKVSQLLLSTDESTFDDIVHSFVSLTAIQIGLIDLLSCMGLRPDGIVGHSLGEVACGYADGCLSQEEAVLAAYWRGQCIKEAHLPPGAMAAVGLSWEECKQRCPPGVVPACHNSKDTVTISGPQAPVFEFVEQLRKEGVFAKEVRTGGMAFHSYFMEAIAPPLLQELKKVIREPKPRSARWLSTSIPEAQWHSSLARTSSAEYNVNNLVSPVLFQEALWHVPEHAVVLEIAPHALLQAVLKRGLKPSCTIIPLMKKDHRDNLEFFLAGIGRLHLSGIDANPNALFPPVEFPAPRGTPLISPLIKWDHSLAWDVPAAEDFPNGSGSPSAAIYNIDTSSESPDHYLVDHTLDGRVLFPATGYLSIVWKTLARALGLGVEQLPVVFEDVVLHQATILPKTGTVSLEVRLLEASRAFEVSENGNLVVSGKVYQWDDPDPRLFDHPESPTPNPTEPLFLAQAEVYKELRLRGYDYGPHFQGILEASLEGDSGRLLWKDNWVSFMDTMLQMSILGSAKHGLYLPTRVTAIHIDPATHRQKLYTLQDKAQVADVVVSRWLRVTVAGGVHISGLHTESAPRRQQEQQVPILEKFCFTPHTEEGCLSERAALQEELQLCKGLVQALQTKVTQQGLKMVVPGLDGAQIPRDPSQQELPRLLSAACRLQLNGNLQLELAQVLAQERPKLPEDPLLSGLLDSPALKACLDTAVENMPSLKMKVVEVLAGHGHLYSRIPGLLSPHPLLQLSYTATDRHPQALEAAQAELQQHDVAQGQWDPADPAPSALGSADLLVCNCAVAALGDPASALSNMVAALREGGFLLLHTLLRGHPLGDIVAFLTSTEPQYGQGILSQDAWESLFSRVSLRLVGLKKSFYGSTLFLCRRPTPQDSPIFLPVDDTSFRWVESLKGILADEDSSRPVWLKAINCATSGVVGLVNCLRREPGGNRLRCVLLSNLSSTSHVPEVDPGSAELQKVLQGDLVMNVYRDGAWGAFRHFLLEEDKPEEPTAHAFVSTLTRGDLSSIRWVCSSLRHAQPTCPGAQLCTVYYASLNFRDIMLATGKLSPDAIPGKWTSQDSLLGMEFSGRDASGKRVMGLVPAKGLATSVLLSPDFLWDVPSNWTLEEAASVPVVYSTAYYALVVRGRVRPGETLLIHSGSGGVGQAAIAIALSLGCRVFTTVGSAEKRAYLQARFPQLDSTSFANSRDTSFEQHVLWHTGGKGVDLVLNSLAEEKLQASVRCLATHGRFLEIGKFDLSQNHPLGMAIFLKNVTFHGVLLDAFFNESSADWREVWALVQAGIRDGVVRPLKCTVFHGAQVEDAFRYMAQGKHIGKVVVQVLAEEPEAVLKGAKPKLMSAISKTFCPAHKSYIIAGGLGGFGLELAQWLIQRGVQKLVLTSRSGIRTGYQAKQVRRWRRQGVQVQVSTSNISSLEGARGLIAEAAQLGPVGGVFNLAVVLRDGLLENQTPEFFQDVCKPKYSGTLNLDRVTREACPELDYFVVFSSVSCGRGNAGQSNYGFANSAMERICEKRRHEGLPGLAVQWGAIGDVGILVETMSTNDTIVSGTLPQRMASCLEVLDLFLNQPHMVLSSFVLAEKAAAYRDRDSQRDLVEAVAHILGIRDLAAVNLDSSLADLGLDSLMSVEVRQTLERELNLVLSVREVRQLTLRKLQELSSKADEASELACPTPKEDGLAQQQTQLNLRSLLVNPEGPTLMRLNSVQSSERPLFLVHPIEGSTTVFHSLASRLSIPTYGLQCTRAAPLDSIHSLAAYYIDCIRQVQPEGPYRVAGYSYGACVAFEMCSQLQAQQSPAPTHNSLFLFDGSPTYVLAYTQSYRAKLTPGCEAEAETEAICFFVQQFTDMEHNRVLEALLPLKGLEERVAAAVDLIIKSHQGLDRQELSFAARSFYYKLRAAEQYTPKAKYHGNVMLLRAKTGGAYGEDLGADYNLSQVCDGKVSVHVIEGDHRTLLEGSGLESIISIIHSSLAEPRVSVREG

SMILES	inhibition
CC(C)[C@H](NC(=O)N1c2ccccc2NC(=O)[C@@H]1C(C)C)C(=O)N[C@H](C(=O)O)c1ccccc1	-2.6% (inactive)
O=c1ccc2c(-c3ccccc3S(=O)(=O)O)c3ccc(O)c(O)c3oc-2c1O	54.8% (active)
Cc1cc(C(=O)N/N=C/c2cc([N+](=O)[O-])cc(C)c2O)n[nH]1	65.7% (active)
Cc1cc([N+](=O)[O-])nn1Cc1ccc(F)cc1	-0.9% (inactive)
COCC1CCN(C(=O)C2CCC(=O)N(Cc3cccc(C(F)(F)F)c3)C2)CC1 (stereo not drawn)	-6.2% (inactive)
CCn1c(SCC(=O)Nc2cccc(F)c2)nnc1-c1cc2cc(Br)ccc2o1	-5.5% (inactive)
CCOc1ccccc1N(CC(=O)NC1CCCCC1)C(=O)CCCC(=O)Nc1ccccn1	-7.1% (inactive)
O=C(Nc1cccc(-n2cnnn2)c1)c1cccnc1	-7.9% (inactive)
O=[N+]([O-])c1cc(Br)c(O)c(/C=N/Nc2nc3ccccc3s2)c1	52.5% (active)
O=C(COC(=O)c1cc([N+](=O)[O-])ccc1NCc1ccccc1)NC1CCCCC1	60.7% (active)
CCCCOc1ccc(C(=O)N/C(=C/C=C/c2ccccc2)C(=O)N2CCOCC2)cc1	4.3% (inactive)
O=[N+]([O-])c1ccc(CN2CC(N3CCC(c4ccccc4)CC3)CS2(=O)=O)cc1 (stereo not drawn)	69.8% (active)
Cc1nc2c(OCc3ccc(Cl)cc3Cl)cccn2c1N(C)CC1CC1	57.2% (active)
Cc1ccc(C)c(Cn2nnc3c(=O)[nH]c(C(=O)Nc4ccc(F)cc4)nc32)c1	3.8% (inactive)
C/C(=N/NC(=O)CC(=O)N/N=C(\C)c1ccc([N+](=O)[O-])cc1)c1ccc([N+](=O)[O-])cc1	36% (inactive)
O=C(Nc1nnc(SCc2ccccc2Cl)s1)c1cccc([N+](=O)[O-])c1	58.6% (active)
CCN1CCCC1CNC(=O)c1ccc2c(c1)NC(=O)/C(=C\c1ccccc1F)S2 (stereo not drawn)	-6.6% (inactive)
O=C1c2cccc(OCC(=O)N3N=C(c4cccs4)CC3c3ccc(F)cc3)c2CCN1Cc1ccccc1 (stereo not drawn)	30.6% (inactive)
COc1cc(OC)cc(-c2cc3nc(C4CCN(C(=O)OC(C)(C)C)CC4)cc(=O)n3[nH]2)c1	-5.7% (inactive)
CCOc1ccc(Br)cc1S(=O)(=O)Nc1ccc(S(=O)(=O)Nc2cc(C)on2)cc1	-8.8% (inactive)
Cc1ccc(NC(=O)N2CCC(O)(c3cccnc3)CC2)cc1	-3.3% (inactive)
CC1CCN(c2oc(-c3ccccc3F)nc2C#N)CC1	20.3% (inactive)

SMILES	inhibition
Cc1ccccc1-c1nc(CS(=O)(=O)CC(=O)N2CCc3ccccc3C2)c(C)o1	10% (inactive)
O=C(/C=C/c1ccc([N+](=O)[O-])cc1)NCCSCc1ccco1	9.8% (inactive)
Cc1cccc(NC(=O)CSc2nc3c(c(=O)[nH]2)CCC3)c1C	-9.1% (inactive)
COc1ccc([N+](=O)[O-])cc1NC(=O)CC1SC(=Nc2cccc(C)c2C)N(/N=C(\C)c2ccc(C)cc2)C1=O (stereo not drawn)	75.8% (active)
COc1cc(/C=C(/NC(=O)c2ccccc2)C(=O)Nc2cccc(O)c2)c([N+](=O)[O-])cc1OC	-3.8% (inactive)
O=C(Nc1ccc(S(=O)(=O)N2CCOCC2)cc1)C1CCN(S(=O)(=O)c2ccc(Cl)cc2)CC1	28.3% (inactive)
O=C(COC(=O)Cc1ccc(Cl)cc1Cl)NCc1ccco1	-8.2% (inactive)
COc1ccc2[nH]c3c(c2c1)CCN1C(=O)C(CC(=O)NCCCN(C)C)C[C@H](C(=O)N2CCOCC2)[C@@]31CCC1CCCC1 (stereo partly drawn)	43.3% (inactive)
Cc1nnc(SCc2ccc(C(=O)c3ccc(Cl)cc3)o2)n1-c1ccccc1	2.7% (inactive)
O=C(NCC(O)c1ccc([N+](=O)[O-])cc1)C1CCCCC1 (stereo not drawn)	-3.9% (inactive)
Cc1ccc([C@@H]2CC(=O)[C@@H]3CN(S(=O)(=O)c4ccc(C)cc4)[C@H](c4ccccc4F)C[C@@H]3N2S(=O)(=O)c2ccc(Cl)cc2)cc1	12.3% (inactive)
COc1ccc(OC)c(NC(=O)c2cc(-c3cc(F)ccc3OCC3CCCO3)n[nH]2)c1 (stereo not drawn)	22.4% (inactive)
O=C(c1cccc(Cl)c1)N1CCN(Cc2ccccc2)CC1	-4.7% (inactive)
COc1ccc(-c2csc3nc(-c4ccccc4F)oc(=O)c23)cc1OC	65.3% (active)
Cc1ccc(S(=O)(=O)/N=C(/NC(=S)Nc2c(C)n(C)n(-c3ccccc3)c2=O)c2ccccc2)cc1	-4.4% (inactive)
COc1cccc(C2CC(c3ccccc3)=NN2S(=O)(=O)c2ccccc2)c1OC (stereo not drawn)	20% (inactive)
CCN1C(=O)[C@H]2[C@@H](c3ccc(-c4ccc(F)cc4)cc3)N[C@@](Cc3ccccc3)(C(=O)OC)[C@H]2C1=O	65.3% (active)
CC(NC(=O)C1CCC(CNc2c(N3CCOCC3)c(=O)c2=O)CC1)c1ccccc1 (stereo not drawn)	3.6% (inactive)
O=C(c1cccc(F)c1)N1CCN(c2ccc([N+](=O)[O-])c(N3CCCCC3)c2)CC1	17.3% (inactive)
O=S1(=O)N=C(N(CCO)/N=C/c2ccccc2F)c2ccccc21	0.1% (inactive)
CCCN1Cc2cccc(C(=O)NCc3ccccc3)c2C1=O	-0.8% (inactive)
CCN(CC)CCNC(=O)c1ccc(NS(=O)(=O)c2ccc3c(c2)OCCO3)cc1	-4.3% (inactive)

SMILES	inhibition
CCOC(=O)N1CCN(Cc2nc3cc(NC(C)=O)ccc3n2C)CC1	-7% (inactive)
Cc1noc(C)c1C(=O)N1CCC1(C)C(=O)NS(=O)(=O)c1ccc(C#N)cc1 (stereo not drawn)	-9% (inactive)
Cc1noc(C)c1S(=O)(=O)N(C)C[C@H]1OCCCC[C@@H](C)Oc2ccc(NC(=O)CCCN(C)C)cc2C(=O)N([C@H](C)CO)C[C@@H]1C	-10.2% (inactive)
CC(C)Oc1ccc(Cc2n[nH]c(=S)n2Cc2ccccc2)cc1Cl	57% (active)
CCOC(=O)c1nn(-c2cccc(C)c2)cc1C(=O)c1ccccc1	17.5% (inactive)
O=C(Nc1nnc(SCc2c(Cl)cccc2Cl)s1)C1CCCO1 (stereo not drawn)	0.2% (inactive)
Cc1cccc(NC(=O)c2cc([N+](=O)[O-])ccc2N2CCN(C)CC2)c1	56.8% (active)
O=S(=O)(c1ccc(Cl)cc1)c1nc(-c2ccco2)oc1N1CCCCC1	17.9% (inactive)
CC(C=Cc1ccccc1)=NNS(=O)(=O)c1ccc([N+](=O)[O-])cc1	58.3% (active)
CCOc1c(N2CCCCC2)c(=O)c1=O	-8% (inactive)
COc1ccc(NS(=O)(=O)c2ccc(N3CCN(CCO)CC3)c([N+](=O)[O-])c2)cc1	-6.1% (inactive)
Cc1occc1C(=O)N/N=C/c1ccc(-c2cccc([N+](=O)[O-])c2)o1	20.7% (inactive)
CCC1NC(=O)c2cccnc2-n2c1nc1ccc(C)cc1c2=O (stereo not drawn)	-5.4% (inactive)
COc1cccc(NC(=S)N(Cc2ccc(C)cc2)Cc2ccccn2)c1	5.4% (inactive)
O=C(NCc1ccccc1)C1CCN(C(=O)Cc2ccccc2)CC1	-4.1% (inactive)
Cn1c(=O)n(C)c2cc(NS(=O)(=O)c3ccc(F)cc3)ccc21	-7.3% (inactive)
O=S1(=O)C[C@@H](N2CCN(CCO)CC2)[C@H](COCc2ccccc2)N1	-9.7% (inactive)
COc1cccc2c1CCC(NC(C)=O)C2=O (stereo not drawn)	-7.2% (inactive)
CCc1ccc([C@@H]2CC(=O)[C@@H]3CN(S(=O)(=O)c4ccc(C)cc4)[C@H](c4ccc(Cl)cc4)C[C@@H]3N2S(=O)(=O)c2ccc(C)cc2)cc1	12.7% (inactive)
Cc1ccc(Oc2cc(NC(=O)CCCn3nc(C)c([N+](=O)[O-])c3C)cc([N+](=O)[O-])c2)cc1	30.9% (inactive)
Cc1ccccc1-n1nnnc1SCCCC(=O)c1ccc(F)cc1	19.4% (inactive)
CCOC(=O)c1cnn2c(SC)ncnc12	-6.9% (inactive)

SMILES	inhibition
COc1ccc(OC)c(S(=O)(=O)N2CCCC(C(=O)N3CCC(C(N)=O)CC3)C2)c1 (stereo not drawn)	-9.7% (inactive)
O=C(Nc1cccc([N+](=O)[O-])c1)N1CCc2ccccc2C1	52.5% (active)
COc1ccc(CN(C(=O)CSc2nnc(-c3ccc(OC)c(OC)c3)o2)c2ccc(F)cc2)cc1	45.7% (inactive)
Cc1ccccc1CN(c1ccc(C(=O)NCC2CCCO2)cc1)S(C)(=O)=O (stereo not drawn)	-11.4% (inactive)
O=C1C2N=NN(CC(=O)N3N=C(c4cccc5ccccc45)CC3c3ccccc3)C2C(=O)N1c1ccccc1 (stereo not drawn)	84.2% (active)
N#Cc1c(/N=C/N2CCCC2)oc(-c2ccccc2)c1-c1ccccc1	27.6% (inactive)
O=C(OC1CCOC1=O)c1ccc(-c2nc3ccccc3s2)s1 (stereo not drawn)	51.7% (active)
Cc1cccc(N2C(=O)N3[C@H](c4ccc(F)cc4)[C@@H]4C(=O)N(C5CCCCC5)C(=O)[C@@H]4[C@]3(Cc3ccccc3)C2=O)c1	90.1% (active)
CCOC(=O)N1CCN(Cc2nc3ccc([N+](=O)[O-])cc3c(=O)n2-c2cccc(OC)c2)CC1	72.4% (active)
CCCSc1ccc([C@H]2N[C@@](Cc3ccccc3)(C(=O)OC)[C@H]3C(=O)N(C)C(=O)[C@@H]23)cc1	17.3% (inactive)
CC(c1ccco1)N(C(=O)COc1ccccc1[N+](=O)[O-])c1ccccn1 (stereo not drawn)	6.4% (inactive)
COCc1c(N)c(C)nc(Cl)c1C#N	-5.4% (inactive)
O=C(Nc1cccc(Cl)c1)c1cc([N+](=O)[O-])ccc1N1CCN(CCO)CC1	68.1% (active)
COc1cc2c(=O)n(C)c3ccccc3c2cc1OC	-3.2% (inactive)
NS(=O)(=O)c1ccc(N=Cc2ccc(Br)s2)cc1	-8.2% (inactive)
Cc1ccc(Cl)c(OCC(=O)NN2CCN(C)CC2)c1	-5.7% (inactive)
COc1ccc(NC(=O)NN2CCN(C)CC2)c(OC)c1	-6% (inactive)
COc1ccc2nc(Nc3nc4cc5c(cc4s3)OCCO5)sc2c1	66.6% (active)
CCNC(=O)NNC(=O)C1CC(c2cccs2)=NO1 (stereo not drawn)	-1.4% (inactive)
Cc1ccc(S(=O)(=O)N2C[C@@H](C)[C@]3(C2)[C@H](O)[C@H](OC(=O)NCc2ccccc2)C[C@H]2C(=O)N(c4ccccc4)C(=O)[C@H]23)cc1	18.7% (inactive)
COc1ccc(C2CC(=O)n3c(nc4ccccc43)S2)cc1OC (stereo not drawn)	-161% (inactive)
O=C(NC1CCCCC1)C1CC(=O)N(CCc2ccccc2)C1 (stereo not drawn)	-6.1% (inactive)
